# Compound activity: PubChem, Milwaukee Institute for Drug Discovery
# Most compounds without a hit are left out; they make up all but 6.8% or so of the library.
# HCV NS3h FP = HCV NS3 helicase inhibitors, primary screen, biochemical, fluorescence polarization, ChemBridge library; inhibition, % at 100 µM; Hepatitis C virus NS3 helicase; actives 1.6% (n = 16,000); AID 687043, 2013; NS3h Cy5-dT15 DNA binding;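 active = inhibition above the average over every tested compound plus 3 SD, cut at about 40% in these data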
# Cy5 interf NS3h = Cy5 fluorescence quenchers or enhancers, artefact control for HCV NS3 helicase inhibitor project, biochemical, ChemBridge library, Cy5 readout; Cy5-dT15 DNA with NS3h, fluorescence interference; actives lie on both sides; signal over control mean, under 1 quenches; fluorescence interference ratio at 100 µM; actives 6% (n = 16,000);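 active = compound fluorescence over control fluorescence at most 0.8, a quencher, or at least a set upper limit, an enhancer; inactive = ratio between 0.8 and the set upper limit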
# NS3h confirm = HCV NS3 helicase inhibitors, retest, confirmation, biochemical, fluorescence polarization, ChemBridge library; NS3h binding to Cy5-dT15 DNA; AID 720485, 2013; inhibition, % at 100 µM; actives 20% (n = 240); shares compounds with HCV NS3h FP;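 active = percent inhibition of 50% or more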
# SSB FP counter = E. coli SSB-DNA binding inhibitors, counter-screen for HCV NS3 helicase inhibitor project, biochemical, fluorescence polarization, selected ChemBridge compounds | shares compounds with HCV NS3h FP | E. coli SSB binding Cy5-dT15 | inhibition, % at 100 µM | actives 40% (n = 240) | AID 720486, 2013;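 active = inhibition of at least 50%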;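 also: displacers lower Cy5 polarization so higher inhibition means more SSB displaced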
# Target sequence (P0AGE0 whole entry, looked up): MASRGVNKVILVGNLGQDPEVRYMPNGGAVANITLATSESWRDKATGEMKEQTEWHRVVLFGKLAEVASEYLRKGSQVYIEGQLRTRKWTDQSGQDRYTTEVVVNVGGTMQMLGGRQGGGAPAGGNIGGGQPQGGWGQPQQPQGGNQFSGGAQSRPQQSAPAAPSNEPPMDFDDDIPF
# Cy5 SSB interf = Cy5 fluorescence interference with SSB-bound oligo, artefact control for HCV NS3 helicase inhibitor project, biochemical, E. coli SSB, selected ChemBridge compounds | shares compounds with HCV NS3h FP | actives 8% (n = 240) | Cy5-dT15/E. coli SSB fluorescence interference; actives lie on both sides | fluorescence interference ratio at 100 µM;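 active = fluorescence interference ratio at or above 1.2, signal boosting, or at or below 0.8, signal quenching; inactive = ratio between 0.8 and 1.2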;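 also: ratio of compound well signal to mean negative control signal so 1 means no effect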
# Cy5 interf conf = Cy5-DNA-NS3h complex fluorescence interference, confirmation, artefact control for HCV NS3 helicase inhibitor project, biochemical, ChemBridge library | fluorescence interference ratio at 100 µM, hits read low | shares compounds with HCV NS3h FP | actives 44% (n = 240) | AID 720489, 2013 | Cy5-dT15 DNA/NS3h fluorescence interference counterscreen;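 active = fluorescence interference ratio at or below 0.8 quencher or at or above a set limitenhancer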;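 also: ratio of compound fluorescence to mean of negative controls so 1 means no interference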
# The depositor's hits bear a star; · = no result shown.
SMILES,HCV NS3h FP,Cy5 interf NS3h,NS3h confirm,SSB FP counter,Cy5 SSB interf,Cy5 interf conf
COc1ccc(N(CC(=O)Nc2cccc(C(F)(F)F)c2)S(=O)(=O)c2ccccc2)cc1,-5,1,·,·,·,·
O=C1NN(c2ccc(Cl)cc2)C(=O)/C1=C\c1ccc(-c2ccc(Cl)c(C(=O)O)c2)o1,52*,0.8*,36,28,0.97,0.92
Cc1ccc(CN2CCN(/N=C\c3ccc(Br)s3)CC2)cc1,2,0.96,·,·,·,·
CCOC(=O)c1ccccc1NC(=O)CN(c1ccc(Br)cc1)S(C)(=O)=O,17,1,·,·,·,·
Cn1c(/C=C/c2ccc(C(=O)c3ccccc3)o2)nc2ccccc21,51*,1.1,20,25,0.92,0.92
O=C(Nc1ccc(F)c([N+](=O)[O-])c1)c1ccc2ccccc2c1,39,0.73*,40,50*,0.7*,0.78*
Clc1ccc(-c2nc(-c3ccc(Br)cc3)no2)c(Cl)c1,-1,1.1,·,·,·,·
COc1ccc(C2CC(C(F)(F)F)n3ncc(C(=O)Nc4ccccc4SC)c3N2)cc1 (stereo unspecified),8,1,·,·,·,·
CN(C)CCNC(=O)c1ccc(F)cc1,12,1,·,·,·,·
COC(=O)CN(c1cc(C)ccc1OC)S(=O)(=O)c1ccccc1,12,1.1,·,·,·,·
COc1ccc(-n2nc3cc(C)c(NC(=O)c4ccc(OC)c(OC)c4)cc3n2)cc1,2,1,·,·,·,·
O=C1C(Cl)=C(N2CCN(c3ccccc3)CC2)C(=O)N1c1ccccc1,7,0.97,·,·,·,·
Cc1ccc(-n2nc(C)c(-c3cccc([N+](=O)[O-])c3)c2C)cc1C,4,0.9,·,·,·,·
C=CCN1C(=O)/C(=C\c2ccc3c(c2)OCO3)C(=O)NC1=S,5,0.94,·,·,·,·
C#Cc1cccc(N2C(=O)c3ccc(C(=O)O)cc3C2=O)c1,12,0.98,·,·,·,·
O=C1N=c2ccc([N+](=O)[O-])cc2=C1c1sc(NS(=O)(=O)c2ccccc2)nc1O,41*,1,15,101*,0.87,0.75*
CCOc1cc(/C=C2\C(=O)NN(c3ccc(Cl)c(Cl)c3)C2=O)ccc1OC(C)=O,38,0.84,29,11,0.88,0.87
O=C1/C(=C\c2ccc([N+](=O)[O-])cc2)SC(=S)N1c1cccc(C(F)(F)F)c1,-4,1.1,·,·,·,·
CCOc1cccc(/C=C2\C(=O)NN(c3ccccc3)C2=O)c1O,18,0.97,·,·,·,·
CCOc1ccc(/C=C/C(=O)c2cccc(Br)c2)cc1,-2,0.99,·,·,·,·
CCC1=NN(C(=O)c2ccncc2)C(O)(c2ccc(Br)cc2)C1 (stereo unspecified),-4,0.99,·,·,·,·
O=C(/C=C/c1cn(-c2ccccc2)nc1-c1ccc(Cl)cc1)c1cccs1,9,0.94,·,·,·,·
O=C1C=CC(=O)N1c1ccc(Br)cc1[N+](=O)[O-],79*,0.95,70*,8,0.94,0.92
N/C(=N/OC(=O)c1ccc(F)cc1)c1ccc(Cl)cc1,7,1,·,·,·,·
COc1ccc(C(=O)c2coc3ccc(O)cc23)cc1,16,1,·,·,·,·
SMILES,HCV NS3h FP,Cy5 interf NS3h,NS3h confirm,SSB FP counter,Cy5 SSB interf,Cy5 interf conf
O=C1NC(=Nc2ccc(F)cc2)S/C1=C/c1ccccc1F,112*,1.7*,4,13,0.98,0.99
CCN(CC)CCN1C(=O)c2ccccc2NC1c1cccc(F)c1 (stereo unspecified),41*,1.1,4,10,0.94,0.96
Cc1ccc([N+](=O)[O-])cc1N1C(=O)C=CC1=O,87*,1.1,44,-3,0.94,0.76*
O=C1/C(=C/c2ccc3c(c2)OCO3)SC(=S)N1c1ccc(F)cc1,6,1.1,·,·,·,·
Cc1ccc(CN2CCN(N=Cc3cccc(Cl)c3)CC2)c(C)c1,2,1.1,·,·,·,·
Cc1cc(-c2ccco2)c(C#N)c(=S)[nH]1,2,1.1,·,·,·,·
O=C(CC1S/C(=N/N=C\c2ccccc2)NC1=O)Nc1ccc(C(=O)O)cc1 (stereo unspecified),128*,1.1,53*,101*,0.87,0.78*
O=C(Nc1nnc(COc2ccc(C3CCCCC3)cc2)s1)c1cccc(Cl)c1,-2,1,·,·,·,·
COc1ccc(NC(=O)c2cc(NC(=O)c3ccccc3)cc(C(=O)Nc3ccc(OC)cc3)c2)cc1,3,1,·,·,·,·
N/C(=N/OC(=O)c1cccc(F)c1)c1ccc(Br)cc1,8,0.97,·,·,·,·
CN(C)c1ccc(NS(=O)(=O)c2ccc(N3C(=O)CCC3=O)cc2)cc1,50*,0.92,32,61*,1.1,0.96
Cc1cccc(N2C(=O)NC(=O)/C(=C\c3cc(Br)c(O)c([N+](=O)[O-])c3)C2=O)c1,32,0.99,32,62*,0.93,0.75*
O=C(Nc1ccc(Cl)cn1)c1ccc(-c2ccc([N+](=O)[O-])cc2)o1,-16,0.82,·,·,·,·
COc1cc(NC(=O)COc2ccc3ccccc3c2)cc(OC)c1,18,1.1,·,·,·,·
CCOC(=O)c1cccc(N2C(=O)C=CC2=O)c1,55*,0.94,34,10,0.96,0.86
O=C1C=CC(=O)N1c1cccc([N+](=O)[O-])c1,63*,0.9,66*,9,0.99,0.92
Cc1ccc(C)c(NCN2C(=O)S/C(=C/c3cccc(Br)c3)C2=O)c1,7,0.98,·,·,·,·
CC(C)(C)C1=C2OCC3COC2(O3)C(C(C)(C)C)=C(O)C1=O (stereo unspecified),-5,0.97,·,·,·,·
CCOc1ccc(/C=N/NC(=O)c2cncc(Br)c2)cc1,58*,0.8*,2,5,0.96,0.95
O=C(NC(=S)N1CCOCC1)c1ccccc1,110*,0.4*,0,-7,0.98,0.97
Cc1ccc(O)c(NC(=O)c2ccc(-c3ccccc3)cc2)c1,17,1,·,·,·,·
COc1cc(C2C(C(=O)OCCOc3ccccc3)=C(C)NC3=C2C(=O)CC(C)(C)C3)cc(OC)c1O (stereo unspecified),3,0.98,·,·,·,·
COC(=O)c1ccccc1-c1ccc(/C=C2\C(=O)NN(c3ccccc3)C2=O)o1,12,0.81,·,·,·,·
O=C1C=CC(=O)N1c1ccc(OC(F)F)cc1,46*,0.82,33,9,0.94,0.86
Cc1ccc2c(c1)C1C=CCC1C(C(=O)O)N2 (stereo unspecified),94*,1.2*,75*,106*,1.4*,0.92
O=C(c1cccc(F)c1F)N1CCN(c2cc(N3CCCCC3)c(F)cc2[N+](=O)[O-])CC1,7,1,·,·,·,·
O=C(O)CN1C(=O)/C(=C\c2ccc(OC(=O)c3ccc(Cl)cc3Cl)cc2)SC1=S,6,1,·,·,·,·
COc1cc(OC)c([N+](=O)[O-])cc1/C=C(/C#N)C(=O)Nc1ccccc1,-1,1.1,·,·,·,·
